This is an account of results in PubChem BioAssay (NCATS).

Inconclusive results are not listed. Entries that show only a call come without a potency. Values without a mark were called inactive. Calls of active or inactive are those of the source. Calls follow the shape of the dose curve; as a rule, active = well fitted inhibition curve with a large enough effect; inconclusive = small, poorly fitted or top-dose-only effect; inactive = flat fitted curve, though single readings scatter.

The target of the test is Calcium and integrin-binding protein 1 (Homo sapiens) (UniProt Q99828). In words: Primary qHTS for Identification of Calcium Integrin Binding Protein 1 (CIB1) Competitor (AID 1508620).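 Also: GST tagged CIB1 binding a fluorescein labelled alphaIIb integrin peptide tracer; top concentration of the series differs between compounds.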 As to conditions: CIB1-GST / FITC-alphaIIb peptide fluorescence polarization; series mostly up to 114 µM. The method, boiled down: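 Fluorescence polarization competition: CIB1-GST (1 uM final) preincubated with compound 15 min at room temperature, then FITC-labeled alphaIIb peptide (100 nM final) added for another 15 min. Polarization read at Ex 480/Em 540.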
Calcium and integrin-binding protein 1 (Homo sapiens), sequence (Q99828 whole entry, looked up): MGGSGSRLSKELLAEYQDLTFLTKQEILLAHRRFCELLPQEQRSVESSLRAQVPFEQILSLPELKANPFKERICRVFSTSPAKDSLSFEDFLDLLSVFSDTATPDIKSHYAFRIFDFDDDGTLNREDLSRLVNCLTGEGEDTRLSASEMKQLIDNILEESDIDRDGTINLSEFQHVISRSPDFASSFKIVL
In general terms: qHTS replaces the single test concentration by a dilution series.
For `C[C@@H](O)[C@H](NC(=O)c1ccc(C#Cc2ccc(CN3CCOCC3)cc2)cc1)C(=O)NO`, the Potency entry was “inactive”.
As to `CC1(C)C2CC(OC3OC(COC4OCC(O)(CO)C4O)C(O)C(O)C3O)C1(C)CC2O` (stereo not given), the Potency entry is “inactive”.
Still for that read-out and setting: under `CN(CCc1ccc(Nc2ncc(-c3cccnc3)s2)cc1)Cc1ccccc1` stands “inactive”.
Take `COc1ccc(N2CCOCC2)c2sc(NC(=O)N3CCC(C)(O)CC3)nc12`: the Potency result is “inactive”.
Regarding `CC(C)=CCCC1(C)C=Cc2c(c(C)cc3c2[nH]c2ccccc23)O1` (stereo not given), the Potency result is “inactive”.
As for `C=C(C(=O)O)C1CCC2(C)CCCC(C)(O)C2C1` (stereo not given), the Potency result was “inactive”.
`CCOCCn1nc(CC)c2nc(N3CCC(C(=O)O)CC3)nc(Nc3cc(C)ccn3)c21`: the Potency entry was “inactive”.
As to `OCc1ccc(O[C@@H]2O[C@H](CO)[C@@H](O)[C@H](O)[C@H]2O)cc1`, the Potency entry is “inactive”.
In the case of `C[C@H]1O[C@@H](O[C@H]2CC[C@@]3(C)C(CC[C@]4(C)C3CC=C3C5CC(C)(C)CC[C@]5(C(=O)O)CC[C@]34C(=O)O)C2(C)C)[C@H](O)[C@@H](O)[C@@H]1O` (stereo not given in full), the Potency entry is “inactive”.
`C=C(C)C1Cc2cc(C(=O)OC3OC(CO)C(O)C(O)C3O)ccc2O1` (stereo not given): the Potency entry was “inactive”.
For `C=C(C(=O)OC)C1C(O)CC2(C)C(=O)CCC(O)(CO)C2C1O` (stereo not given), the Potency entry was “inactive”.
For `C=C[C@@](C)(O)CC/C=C(\C)C(=O)O[C@@H]1[C@@H]2O[C@]2(C)[C@H]2[C@H](O[C@@H]3O[C@H](CO)[C@@H](O)[C@H](O)[C@H]3O)OC=C[C@@]12O`, the Potency entry was “inactive”.
In the case of `C[C@H](C(=O)NC1CCCC1)N(C(=O)Cn1nnc(-c2ccc3c(c2)OCO3)n1)C1CCCCC1`, the Potency entry is “inactive”.
`Cc1noc(=O)c2ccc(NC(=O)C(O)(CC(C)(C)c3cccc4c3OCC4)C(F)(F)F)cc12` (stereo not given): the Potency entry was “inactive”.
As to `C=C1CC[C@@H]2[C@@](C)(CO[C@@H]3O[C@H](CO)C(O)[C@H](O)C3O)[C@H](O)CC[C@@]2(C)[C@@H]1CC/C(C)=C/CO` (stereo not given in full), the Potency entry was “inactive”.
Turning to `CC/C=C\CCO[C@@H]1O[C@H](CO[C@@H]2OC[C@H](O)[C@H](O)[C@H]2O)[C@@H](O)[C@H](O)[C@H]1O`, the Potency result is “inactive”.
Consider `CC1(C)CCC[C@]2(C)[C@H]3CC(=O)O[C@]3(C)CC[C@@H]12`, for which the Potency entry was “inactive”.
On to `C/C=C(/COC(=O)/C(C)=C/C)C(=O)OC(CC)c1ccc(OC)c(OC)c1` (stereo not given), for which the Potency entry was “inactive”.
For `O=C(Nc1ccccc1-c1cn2c(CN3CCNCC3)csc2n1)c1ccc2ccccc2n1`, the Potency result is “inactive”.
For the molecule `[N-]=[N+]=N[C@]1(CO)O[C@@H](n2ccc(=O)[nH]c2=O)[C@@H](O)[C@@H]1O`, the Potency result was “inactive”.
Turning to `Cc1c(CN2CCN(C(=O)C(C)O)CC2)sc2c(N3CCOCC3)nc(-c3cnc(N)nc3)nc12` (stereo not given), the Potency result is “inactive”.
In the case of `CC(/C=C/C1=CC2=CC(=O)C(C)(O)C(O)C2=CO1)=C\C(C)CCO` (stereo not given), the Potency result is “inactive”.
With `NC(=O)c1cccc(-c2cc(OC(=O)NC3CCCCC3)ccc2O)c1`, the Potency result is “inactive”.
Consider `Cc1cccc(C)c1OCc1cc(C(=O)N2CCC(c3ccncc3)CC2)no1`, for which the Potency result is “inactive”.
Turning to `O=C(c1ccc(/C=C/c2n[nH]c3ccccc23)cc1)N1CCNCC1`, the Potency result is “inactive”.
Turning to `CC1(C)CC[C@]23CO[C@@]4(CCC5[C@@]6(C)CC[C@H](O[C@@H]7OC[C@H](O[C@@H]8O[C@H](CO)[C@@H](O)[C@H](O)[C@H]8O)[C@H](O)[C@H]7O[C@@H]7O[C@H](CO)[C@@H](O[C@@H]8O[C@H](CO)[C@@H](O)[C@H](O)[C@H]8O)[C@H](O)[C@H]7O)[C@@](C)(CO)C6CC[C@@]5(C)[C@]4(C)C[C@H]2OC2OCC(O)C(O)C2O)C3C1` (stereo not given in full), the activity change, negative = inhibition was -6.44% [at 12.4 µM].
Consider `CC(=O)O[C@]1(C(C)=O)CC[C@H]2[C@@H]3C[C@H](C)C4=CC(=O)C=C[C@]4(C)[C@@]3(F)[C@@H](O)C[C@@]21C`, for which the Potency entry is “inactive”.
Consider `CC1OC2OC(=O)C3(C)CC4=C(CO)C5=C(CC(=O)C4(C)C(C1=O)C23)C(C)(C)OC(=O)C5` (stereo not given), for which the Potency entry is “inactive”.
Still for that read-out and setting: under `CC(C)Oc1ccc(C(=O)NC(CNC(=O)CN(C)C)Cc2ccc(-c3cn4cccc(C(C)O)c4n3)cc2)cc1Cl` (stereo not given) stands “inactive”.
With `C[C@@H]1C[C@@H]2O[C@H]2/C=C\C=C\C(=O)Cc2c(Cl)c(O)cc(O)c2C(=O)O1`, the Potency result was “inactive”.
On the same count and under the same terms, under `COc1ccc2nc(S(=O)(=O)Cc3ncc(C)c(OC)c3C)[nH]c2c1` stands “inactive”.
Still for that read-out and setting: under `CO[C@@H](C)Cn1c(=O)n(C)c2cnc3ccc(-c4cncc(C(C)(C)O)c4)cc3c21` stands “inactive”.
As to `CN(C)CCCCC(=O)Nc1ccc(NC(=S)NC(=O)c2ccc(C(C)(C)C)cc2)cc1`, the Potency result is “inactive”.
Take `COc1ccc(CCO[C@@H]2O[C@H](CO[C@@H]3OC[C@H](O)[C@H](O)[C@H]3O)[C@@H](O)[C@H](O)[C@H]2O)cc1`: the Potency entry is “inactive”.
As for `CC(C(O)/C=C/C(C)(C)O)C1CCC2(C)C3C(=O)C=C4C(CCC(O)C4(C)C)C3(C)CCC12C` (stereo not given), the Potency entry is “inactive”.
Still for that read-out and setting: under `CCOCc1cc(OC)c(-c2ccc(C[C@H](NC(=O)c3c(F)cccc3F)C(=O)O)cc2)c(OC)c1` stands “inactive”; under `CNC(=O)c1ccccc1Nc1nc(Nc2ccc3c(c2OC)CCCC(N2CCN(CCO)CC2)C3)ncc1Cl` (stereo not given), “inactive”; under `CC(Cc1cc2c(c(C(N)=O)c1)N(CCCO)CC2)NCCOc1ccccc1OCC(F)(F)F` (stereo not given), “inactive”.
With `COc1cc2c3c(cc4ccccc4c3c1O)NC2=O`, the Potency entry was “inactive”.
`COc1cc(/C=C/CO)cc(OC)c1O[C@@H]1O[C@H](CO[C@@H]2O[C@H](CO)[C@@H](O)[C@H](O)[C@H]2O)[C@@H](O)[C@H](O)[C@H]1O`: the Potency result was “inactive”.
